Assay results reported in ChEMBL document CHEMBL3988442, “University of Dundee, Small-Polar-MMV Screening Library” (2021).
In all, about 48,000 compounds went through this assay and about 13,000 (27%) showed an effect of 50% or more. Some of the results follow.

The molecules below were run on Wolbachia pipientis (assay: Anti-Wolbachia Cell-Based Screen). Details: 5 µM.
Assay type: functional
Set-up: scale not given: in the data most compounds retested in dose-response had high values

Structure (SMILES)	Percent Effect
O=S(=O)(N1CCCC1)N1CCCCC1CCc1ccccc1 (stereo unspecified)	1.463%
CC(C)n1nc(Cn2cccn2)c2c1CN(C1CCOCC1)C2.O=C(O)C(F)(F)F	-12.7%
Cc1cnc(C(=O)N2CCCN(Cc3cnn(C(C)C)c3)CC2)cn1	1.046%
CCCc1nc(NC2(COC)CCCC2)c2cnn(C)c2n1	85.47%
Cn1cc(C2CCCN2C(=O)Cn2ccc3ccc(Cl)cc32)cn1 (stereo unspecified)	-41.07%
CCC(OC)C(=O)NCC1CCN(c2cnn(C)c(=O)c2)CC1 (stereo unspecified)	-16.23%
CCNC(c1ccc(OC)cc1)c1cccnc1 (stereo unspecified)	-6.571%
CC(C)c1ncncc1C(=O)N1CCN(Cc2cccnc2)CC1	115.2%
O=S(=O)(C1CC1)N1Cc2nccn2CC(Cn2cncn2)C1 (stereo unspecified)	116.3%
Clc1ccccc1C1CN(CCc2ccncc2)CCO1 (stereo unspecified)	118%
COc1ccc(Cl)cc1NC(=O)CNc1ccn(CC(N)=O)n1	12.03%
CN(C)S(=O)(=O)N1CC[C@]2(O)CCN(c3ncccn3)C[C@@H]2C1	8.402%
CCN1CCN2CCCN(S(=O)(=O)c3cccc(F)c3)C2C1=O (stereo unspecified)	4.508%
Cc1ccc(C)c(C(=O)NCC(c2cccn2C)N2CCCCCC2)c1 (stereo unspecified)	114.5%
CC1(C)CN(S(=O)(=O)N2CCCC2)CC1c1ccccc1 (stereo unspecified)	-16.61%
Cc1nc(CCN2CCC(Oc3ccccc3F)CC2)cs1	-0.6309%
COc1ccc2c(c1)nc1n2[C@@H](CNCc2ncccc2C)COC1	-5.483%
CN1CCCC1CCNC(=O)Nc1ccccc1 (stereo unspecified)	124.8%
CCc1cc(N[C@@H](CO)C(N)=O)n2nc(C)c(C)c2n1	2.16%
CCSCCNc1nc(-c2ccccn2)nc2c1c(C)nn2C	-9.72%
Cc1nnc(NC(=O)NCc2ccc(N3CCC(C)CC3)nc2)s1	109.6%

Structure (SMILES)	Percent Effect
CC(C)C1CN(S(C)(=O)=O)CCCN1Cc1ccc(F)cc1 (stereo unspecified)	3.687%
CCN(Cc1ccc2c(c1)OCCO2)C(=O)NCc1nncn1CC	99.19%
Cc1cn(CC(=O)NC2CCC(C(=O)O)CC2)c2ccccc12 (stereo unspecified)	-7.822%
CC(=O)N1CC(C)CN(Cc2ccon2)c2ccccc21 (stereo unspecified)	7.641%
CC(=O)Nc1ccc2nc(-c3nccn3CCCN(C)C)ccc2c1	3.374%
CCCS(=O)(=O)NCCn1ccc(-c2cccs2)n1	29.12%
CC(CCN(C)C)NC(=O)N1CCSC(C)(C)C1 (stereo unspecified)	-16.4%
Cc1nnc(N2CCCC(CS(N)(=O)=O)C2)c(C#N)c1C (stereo unspecified)	-0.6364%
O=C(CC1CCCO1)NCc1ccccc1Cn1cncn1 (stereo unspecified)	0.9316%
CCN(C)Cc1cccc(CNC(=O)NCCc2ccccn2)c1	112.6%
CCNC(=O)COc1ccc(C(=O)NC(C)CCc2ccco2)cc1 (stereo unspecified)	6.867%
O=C1NCCCCC1NC(=O)C1(c2cccc(Cl)c2)CC1 (stereo unspecified)	-14.19%
CN(Cc1ccc(F)cc1)[C@@H]1CN(S(=O)(=O)N(C)C)C[C@H]1O	124.5%
O=C(CS(=O)(=O)Cc1ccccc1)NCc1ccccc1F	-49.77%
Cc1nn(C(C)(C)C)c(=O)n1CC(=O)NC(C)(C)C	-3.979%
Cc1ccc(C)c(CC(=O)NC2CCS(=O)(=O)CC2)c1	-1.123%
COc1ccccc1OCCCN1C(=O)CCNC1=O	100.1999%
CCCN(C)C(=O)Nc1ccc(C(=O)NCCC(=O)OC)cc1	0.9295%
CCC(Nc1ccc(Oc2cccc(C#N)c2)cc1)C(N)=O (stereo unspecified)	18.43%
CCn1cc(S(=O)(=O)N2CCCCCC2c2cc(C)no2)cn1 (stereo unspecified)	176.5%
O=C(CN1CCCC(c2ccn[nH]2)C1)Nc1nc2c(s1)CCC2 (stereo unspecified)	-12.59%

Structure (SMILES)	Percent Effect
Cc1csc(CN(CC2CCCO2)C(=O)c2occc2C)n1 (stereo unspecified)	-7.004%
Cc1ccc(CNCC2CCN(CCO)CC2)cc1	-0.5522%
CN(C)C(=O)CN1C[C@@H]2CC[C@H](C1)N(C(=O)CCCn1cncn1)C2	9.651%
COc1ccc(CN2C[C@@H]3CN(CCO)C[C@@H]3C2=O)cc1	-4.847%
CC(=O)N1CCO[C@@H]2CN(C(=O)c3ccccc3)CC[C@@H]2C1	-4.476%
CCC(O)CNC(=O)c1coc(COc2ccc3sc(C)nc3c2)n1 (stereo unspecified)	7.295%
COCCN1C[C@H]2CC[C@@]3(N=C(C)N(CC4CC4)C3=O)[C@H]2C1.O=C(O)C(F)(F)F	-0.9614%
CC(C)CCN1CCc2nc(N3CCOCC3)nc(NC(C)C)c2C1	0.8088%
CN(CC(N)=O)Cc1c(Cl)ccc2cccnc12	1.669%
Cc1ccc(-c2n[nH]cc2CNCC2CCN(CC(C)O)CC2)cc1 (stereo unspecified)	92.7%
O=C(c1cc2c(s1)CCCC2)N1CCCC1Cn1cccn1 (stereo unspecified)	141.2%
Cc1cc(C)n(CC(=O)N2CCCCC2CCN2CCCC2=O)c(=O)n1 (stereo unspecified)	117.3%
O=C(O)C(F)(F)F.O=S(=O)(Cc1ccccc1)N1CCCn2cnc(CN3CCCC3)c2C1	-19.91%
NC(=O)C1CN(C(=O)Nc2ccccc2OCC(F)(F)F)CCO1 (stereo unspecified)	120.3%
CCS(=O)(=O)N1CC[C@@H]2[C@H](COCC3CC3)CN(C)C(=O)[C@@H]2CC1	34.67%
CN1CCc2nc(C3CCCN(C(=O)CC4CCCCC4)C3)ncc2C1 (stereo unspecified)	117.4%
COCCNC(=O)Nc1ccc(C(=O)N2CCSCC2)cc1C	-68.32%
CCS(=O)(=O)Cc1ccn(-c2cccc(F)c2)n1	-0.3225%
CCN1CCOC(CNCc2ccccc2OCC(=O)N(C)C)C1 (stereo unspecified)	-2.531%
